About 1,000 (71%) of roughly 1,400 compounds were called active. How the calls were made is not given here. The set was probably picked from earlier hits. These entries were drawn from the full list. Results with a measured potency or affinity are listed apart.
assay: blockers of HIV-1 envelope-mediated cell-cell fusion – cherry-pick, dose response (AID 652057); conditions: HeLa-JRFL Env/CEM21 cell fusion, luciferase; series mostly up to 35 µM; activity change, negative = inhibition: at the top concentration

Activity change, negative = inhibition, inactive:
C[C@H](CO)N1C[C@H](C)[C@H](CN(C)C(=O)Nc2ccccc2)Oc2c(NS(=O)(=O)c3ccc(F)cc3)cccc2C1=O 77.5% [at 8 µM], Cc1nn(C)c(C)c1CN(C)S(=O)(=O)c1ccc2ccccc2c1 -19.4%, O=C(C[C@H]1C[C@H]2c3cc(NC(=O)NC4CCCC4)ccc3O[C@H]2[C@@H](CO)O1)NC1CCCCC1 4.98% [at 30 µM], COc1ccccc1S(=O)(=O)n1cc(Cc2ccccc2)c(N)n1 0.466%, COc1ccc(S(=O)(=O)N[C@@H]2CC[C@@H](CC(=O)NCCc3ccncc3)O[C@@H]2CO)cc1 -7.73%, O=C(NCC[C@@H]1CC[C@@H](NS(=O)(=O)c2ccccc2F)[C@@H](CO)O1)c1ccc(F)cc1 23.2%, CC1CN(S(=O)(=O)c2cc(C(=O)NCCC3=CCCCC3)ccc2Cl)CC(C)O1 (configuration not stated) -19.3% [at 16 µM], O=C(Nc1ccc(F)cc1)Nc1ccc2c(c1)[C@H]1C[C@@H](CC(=O)N3CCCCC3)O[C@H](CO)[C@H]1O2 23.7%, CO[C@@H]1CN(C)C(=O)c2cc(NC(=O)Nc3ccc(Cl)cc3)ccc2OC[C@H](C)N(C)C[C@H]1C -23%, CCOc1ccccc1C(=O)NCC(=O)NNC(=O)CN(C)S(=O)(=O)c1ccc(Cl)cc1 -16.5%, COc1cccc(S(=O)(=O)N[C@H]2CC[C@H](CC(=O)NCc3ccncc3)O[C@@H]2CO)c1 2.5%, CCOC(=O)CN1CCCc2nc(C)c(C)cc21 8.7%, C[C@@H]1CN([C@@H](C)CO)S(=O)(=O)c2ccc(-c3ccccc3)cc2O[C@H]1CN(C)S(C)(=O)=O -12.1%, CO[C@H]1CN(C)C(=O)c2cc(NC(=O)c3ccc(F)cc3)ccc2OC[C@H](C)N(C(=O)CN(C)C)C[C@@H]1C 16.8%, CC(CCc1ccco1)NC(=O)CCc1nnc2ccc(NCc3ccccc3Cl)nn12 (configuration not stated) 19.2%, C[C@@H]1CN([C@@H](C)CO)C(=O)Cc2cc(NC(=O)NC3CCCCC3)ccc2O[C@@H]1CN(C)S(=O)(=O)c1ccc(Cl)cc1 17.7% [at 16 µM], CC1CCCC(C)N1CCCNC(=O)c1nn(C)c2c1CSc1ccccc1-2 (configuration not stated) 49.2%, CCOc1ccc(NC2c3ccccc3C(=O)N2Cc2ccco2)cc1 (configuration not stated) 4.3%, Cn1c(=O)oc2cc(S(=O)(=O)NCc3ccncc3)ccc21 -2.17%, O=C(C[C@@H]1C[C@H]2c3cc(NC(=O)C4CCOCC4)ccc3O[C@H]2[C@H](CO)O1)NCc1ccccc1F 23.4%, Cc1noc(C)c1NC(=O)N(C)C[C@H]1OCCCC[C@H](C)Oc2ccc(NC(=O)c3ccccc3)cc2C(=O)N([C@H](C)CO)C[C@@H]1C 24.3%, CC(C)NC(=O)Nc1ccc2c(c1)C(=O)N([C@@H](C)CO)C[C@H](C)[C@H](CN(C)C(=O)Nc1ccc(F)cc1)O2 -14.9%
